Screens: PubChem, The Scripps Research Institute Molecular Screening Center
Compounds with a hit are over-represented: about 5.7% of the library has one in this group of screens.
ssDAF-12 act = S. stercoralis DAF-12 nuclear receptor activators, primary screen, cell-based, luminescence, HEK293, GRIP1 co-expression, lit1-tk-luc; Nuclear hormone receptor DAF-12 (Strongyloides stercoralis); HEK293 ssDAF-12/GRIP1 lit1-tk-luc reporter; % of 3 µM dafachronic acid response; activation, % at 6.8 µM; actives 1% (n = 370,000); AID 652126, 2013;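 active means activation above the mean over all tested compounds plus 3 SD, cut at about 0.9% in these data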
DAX1 inh-1 = DAX1 (NR0B1) inhibitors on StAR promoter, primary screen, cell-based, luminescence, SF-1 (NR5A1), full-length DAX-1. HEK293T StAR-luciferase reporter, SF-1/DAX-1 repression relief. AID 652010, 2013. actives 1.1% (n = 370,000). inhibition, % at 6.8 µM;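 active means inhibition above the mean over all tested compounds plus 3 SD, cut at about 3.6% in these data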;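 further: higher inhibition means more luminescence from relief of DAX-1 repression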
AHR activator = AHR activators, primary screen, cell-based, luminescence, luciferase reporter, human; AID 2796, 2010; activation, % at 5 µM; AHR-responsive luciferase reporter cells; actives 2.5% (n = 320,000); Aryl hydrocarbon receptor (Homo sapiens), P35869; in the data active means activation above about 47%
Target sequence (P35869 whole entry, looked up): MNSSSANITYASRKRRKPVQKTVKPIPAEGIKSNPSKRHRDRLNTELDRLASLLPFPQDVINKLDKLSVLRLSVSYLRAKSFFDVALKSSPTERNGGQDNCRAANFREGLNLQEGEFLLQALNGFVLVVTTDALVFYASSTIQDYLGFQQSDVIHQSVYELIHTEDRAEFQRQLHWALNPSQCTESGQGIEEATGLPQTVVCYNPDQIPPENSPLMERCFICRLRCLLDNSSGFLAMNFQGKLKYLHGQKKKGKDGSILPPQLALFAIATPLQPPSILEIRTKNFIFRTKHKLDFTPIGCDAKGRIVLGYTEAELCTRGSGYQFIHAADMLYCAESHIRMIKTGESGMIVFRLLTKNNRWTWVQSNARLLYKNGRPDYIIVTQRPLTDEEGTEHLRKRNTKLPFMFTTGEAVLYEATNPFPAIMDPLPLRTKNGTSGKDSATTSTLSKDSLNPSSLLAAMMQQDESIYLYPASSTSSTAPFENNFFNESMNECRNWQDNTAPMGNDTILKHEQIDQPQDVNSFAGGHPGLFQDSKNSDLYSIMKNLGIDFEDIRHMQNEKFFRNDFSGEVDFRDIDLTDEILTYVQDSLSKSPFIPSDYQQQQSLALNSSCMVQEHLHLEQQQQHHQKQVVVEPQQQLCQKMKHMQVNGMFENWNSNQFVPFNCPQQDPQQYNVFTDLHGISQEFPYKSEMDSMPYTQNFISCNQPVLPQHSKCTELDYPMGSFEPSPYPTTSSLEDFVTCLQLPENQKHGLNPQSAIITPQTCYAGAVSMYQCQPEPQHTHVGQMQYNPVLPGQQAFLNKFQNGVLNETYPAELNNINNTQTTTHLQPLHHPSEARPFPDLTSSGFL
hcDAF-12 act = H. contortus DAF-12 nuclear receptor activators, primary screen, cell-based, luminescence, HEK293, lit1-tk-luc reporter. HEK293 hcDAF-12 lit1-tk-luc reporter; 0% DMSO, 100% Δ7-dafachronic acid. activation, % at 6.8 µM. actives 1.4% (n = 370,000). AID 652067, 2013;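 active means activation above the mean of all tested compounds plus 3 SD, cut at about 5.5% in these data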
DAX1 inh-2 = DAX1 (NR0B1) inhibitors, primary screen, cell-based, HEK293, Gal4-DAX1, luciferase luminescence; Nuclear receptor subfamily 0 group B member 1 (Homo sapiens), P51843; HEK293 Gal4-DAX1 luciferase reporter; inhibition, % at 6.75 µM; actives 0.99% (n = 340,000); AID 504766, 2011;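 active means inhibition above the mean over all tested compounds plus 3 SD, cut at about 4.2% in these data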;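 further: inhibition shows as a rise in luminescence from relieved DAX1 repression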
hgDAF12 agonist = H. glycines DAF-12 receptor agonists, primary screen, cell-based, luminescence, HEK293, GAL4 fusion, UAS-luciferase. Nuclear hormone receptor DAF-12 (Heterodera glycines), GAL4 fusion. HEK293 GAL4-hgDAF12 UAS-luciferase reporter, agonist luminescence; normalized to butyrate control. actives 1.8% (n = 370,000). activation, % at 6.8 µM;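 active means activation above a cutoff set at the mean of all screened compounds plus 3 SD, cut at about 10% in these data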
AHR act cf = AHR activators, confirmation, cell-based, luminescence, luciferase reporter, human; activation, % at 9 µM; shares compounds with AHR activator; human cells, AHR-responsive luciferase reporter; actives 87% (n = 2,300); in the data active means activation above about 49%;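 further: HepG2 hepatoma cells carrying a DRE-driven firefly luciferase reporter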
PXR act counter = human PXR activators, counter-screen for AHR activator project, cell-based, luciferase luminescence; shares compounds with AHR activator; cell-based PXR reporter; activation, % at 11.6 µM; actives 88% (n = 2,300); AID 434939, 2010; in the data active means activation above about 11%;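 further: human hepatoma DPX-2 cells expressing full-length human PXR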
Numbers stand for hits; - = inactive; . = not tested or not shown.

SMILES	ssDAF-12 act	DAX1 inh-1	AHR activator	hcDAF-12 act	DAX1 inh-2	hgDAF12 agonist	AHR act cf	PXR act counter
Cc1cc(C)nc(Nc2n[nH]c(-c3ccccc3C)n2)n1	-	-	87.3	-	4.6	-	130.9	45.3
CSc1sc(C(=O)NN)c2c1C(O)CCC2 (stereo not drawn)	-	-	80.1	-	-	-	-	-
Cc1ccc(Nc2nc(N)nc(-c3oc4ccccc4c3C)n2)cc1	.	.	103.5	.	-	.	-	85.5
CC(=O)N[C@@H](Cc1c[nH]c2ccccc12)C(=O)OCC(=O)Nc1ccc2c(c1)OCO2	-	-	.	-	-	-	.	.
c1ccc2oc(C3=NNC(=NC4CC4)SC3)cc2c1	-	-	137	6.8	-	-	-	16
Cc1ccc(S(=O)(=O)N2CCN(CC(=O)Nc3ccccc3C(=O)NC3CC3)CC2)cc1	-	-	.	-	-	-	.	.
N=c1c(S(=O)(=O)c2ccc(Cl)cc2)cc2c(=O)n3ccccc3nc2n1C1CCCC1	-	-	-	-	-	-	.	.
O=C(NCC1OCCc2ccccc21)c1ccco1 (stereo not drawn)	-	-	86.1	-	-	-	129.2	14.2
COc1ccc(NC(=O)c2cc3c([nH]c4ccccc43)c(C)n2)cc1	-	-	85	-	-	-	88	15
O=C(N/N=C\c1ccc2c(c1)OCO2)c1cncc(Br)c1	-	-	104	-	-	-	80	10
CC(=O)c1c(C)[nH]c(C(=O)NCCc2ccccc2)c1C	-	-	116	-	-	-	70	79
O=C(NNC(=S)Nc1cccc(Cl)c1)c1ccccc1OC(F)F	-	-	85	-	-	-	126	27
CCCc1nc2c(c(=O)c3ccccc3n2C)c(=O)n1-c1ccc(F)cc1	-	-	-	-	-	-	.	.
Cn1/c(=N\NC(=O)c2ccccc2Cl)sc2ccccc21	-	-	136.1	-	-	11.9	126.1	53.3
Clc1ccccc1N/N=C/c1ccc2c(c1)OCO2	-	-	80	-	4.3	-	66	35
O=C(O)C1Cc2c([nH]c3ccccc23)C(c2ccc3c(c2)OCO3)N1 (stereo not drawn)	-	-	90	-	-	-	73	12
O=C(NCc1ccccc1)c1ccc2c(=O)n3c(nc2c1)CCCCC3	-	-	-	-	-	-	.	.
O=C(Nc1ccc(Cl)cc1)c1cccc(S(=O)(=O)Nc2ccccn2)c1	-	-	91	-	-	-	77	34
COc1c2c(c(CCC(=O)O)c3c1C=CC(C)(C)O3)OC(C)(C)C=C2	-	-	.	-	-	-	.	.
CN=C(Nc1ccc(Cl)cc1)c1ccc(C(F)(F)F)cc1	-	-	84.8	-	-	-	98.0	45.0
O=C(CSc1nnnn1-c1ccc(Cl)cc1)NC1CCS(=O)(=O)C1 (stereo not drawn)	-	-	-	-	-	-	.	.
COC(=O)c1c(-c2ccccc2OC)sc2cc3c(cc12)OCO3	-	-	108	-	-	-	92	226
Cn1c(-c2ccc(Cl)cc2)ccc(C#N)c1=O	-	-	100	-	-	-	104	14
CCOc1ccccc1NC(=O)Nc1ccc2c(c1)OCO2	-	-	102.7	-	-	-	114.8	97.1
O/N=C\c1cccn1-c1ccc(Br)cc1	-	-	-	-	-	-	.	.
SMILES	ssDAF-12 act	DAX1 inh-1	AHR activator	hcDAF-12 act	DAX1 inh-2	hgDAF12 agonist	AHR act cf	PXR act counter
Cn1ncc2c(Nc3ccc(Br)cc3)nc(Nc3ccc(Br)cc3)nc21	-	-	111.6	-	-	-	104.0	13.0
Nc1ccc(C2=Nc3cccc4cccc(c34)N2)cc1	-	-	.	-	-	-	.	.
COc1ccc(/C=N/N(C)C2=NCCN2)c(OC)c1OC	-	-	-	-	-	-	.	.
c1ccc(-c2csc3nnc(SCc4ccc5c(c4)OCO5)n23)cc1	-	-	84	-	-	-	48	130
COc1cccc(NC(=O)Nc2ccc3nc(C)c(C)nc3c2)c1	-	-	-	-	-	-	.	.
CC(=O)N1C2CCCCC2S[C@H]2CCCCC21 (stereo partly drawn)	-	-	-	-	-	-	.	.
O=C(CN1C(=O)NC2(CCCCCCC2)C1=O)Nc1cccc(Br)c1	-	-	-	-	-	-	.	.
CCCC[C@@H]1C[C@H]1[C@@H](NC(=O)c1ccco1)c1ccc(C(=O)OC)cc1	-	-	-	-	.	-	.	.
CCn1c(C)nc2cc(C(=O)NN=Cc3ccccc3OC(F)F)ccc21	-	-	-	-	-	-	.	.
CSc1ccccc1OCc1cc(C(=O)N(C)CC2COCCO2)no1 (stereo not drawn)	-	-	-	-	-	-	.	.
c1cc(CSc2nnc(-c3ccc4c(c3)OCO4)o2)ccn1	-	-	87.5	-	-	-	52.4	24.1
NC1=NC(=O)/C(=C/c2cn(Cc3ccccc3)c3ccccc23)S1	-	-	116	-	-	-	87	25
COc1ccccc1C1CCCN1Cc1nc(-c2ccc(C)s2)oc1C (stereo not drawn)	-	-	-	-	-	-	.	.
N#C/C(=C\Nc1ccc(Cl)cc1)S(=O)(=O)c1ccccn1	-	-	-	-	-	-	.	.
O=C(NN1CCCCC1)c1ccc(COc2ccc(Cl)cc2)cc1	-	-	-	-	-	-	.	.
O=C(CN1C(=O)CCC1=O)Nc1nc(-c2ccccn2)cs1	-	-	-	-	-	-	.	.
CCNC(=O)C1(C)CCN(C(=O)c2ccc(-c3ccccc3)cc2)C1 (stereo not drawn)	-	-	.	-	.	-	.	.
